Data on 14 molecules can be found in PubChem BioAssay (NCI).

The panel holds about 83,000 compounds, 20% with a hit somewhere; the sample as a whole holds those more often.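 96-well plates, one dose, 48 hours. Percent growth reported; active if below 10.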 Activity calls are given as the source filed them.

The assay has as its system MDA-MB-468 breast. Briefly: NCI-60 one-dose screen, 48 h (100 = growth as untreated, 0 = no growth, -100 = all killed). To be noted: 10 µM unless noted.
As to `Cc1cccc([N+](=O)[O-])c1I`, the growth was 104% (inactive). The figure for `COc1cccc(Oc2ccccc2NC(=O)CNC(=O)c2cccc3ccccc23)c1` is 12.1% [5 µM] (inactive); for `COc1ccc(-c2c(N)n[nH]c2-c2cc3c(c(OC)c2OC)OCO3)cc1` it is 104% (inactive); for `Cc1ccc(/C=C2\CN(C(=O)CCN3CCC(=NO)CC3)C/C(=C\c3ccc(C)cc3)C2=O)cc1` it is -54.2% (active). The figure for `COC(=O)Nc1nc2ccc(C(=O)c3ccc(F)cc3)cc2[nH]1` is 25.9% (inactive).

Consider `CN1CCN(c2c(F)cc(NC3=C(Cl)C(=O)c4ncccc4C3=O)cc2F)CC1`, for which the growth is -46.6% (active).

As for `NC(=O)c1c(NC(=O)c2ccc3c(c2)OCO3)sc2c1CCC(=O)C2`, the growth is -35.3% (active). As to `Cc1c(C(=O)NC(Cc2ccccc2)C(O)C(=O)NCc2ccc(F)cc2)[nH]c2ccccc2c1=O` (centres undefined), the growth is 99.4% (inactive). As for `Cc1ccccc1NC(=O)Cn1cc(CN2CCN(c3ccnc4cc(Cl)ccc34)CC2)nn1`, the growth was 93% (inactive). Consider `NC1=NC(c2cccc(Br)c2)c2sc3ccc(Cl)cc3c2N1` (centres undefined), for which the growth was 87.4% (inactive). As to `C=CCn1cc(-c2nc3ccccc3s2)c2cc(-c3ccc4c5c(cccc35)C(=O)N(CCO)C4=O)ccc21`, the growth is 96% (inactive). The figure for `Brc1ccc(C2CC(c3cccc(Nc4ccncc4)c3)=NN2c2ccccc2)cc1` (centres undefined) is 78.2% (inactive); for `CC(=NCc1ccccc1)c1ccc(O)cc1O` it is 118% (inactive). The figure for `C=C(c1ccc(OC)c(/C=C/C(=O)c2ccc3c(c2)OCO3)c1)c1cc(OC)c(OC)c(OC)c1` is 37.4% (inactive).
